Data taken from PubChem BioAssay (NCI).
Compounds without any hit were thinned out: in the full panel of roughly 83,000, 20% have a hit.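 Results are percent growth after 48 hours of single-concentration exposure. 100 means growth as in untreated cells, lower positive values show inhibition; negative values down to -100 show cell death.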 Activity calls are given as the source filed them. The calls were made as follows: active = growth percent below 10; inactive = the rest.

Experiments:
Test in all cases: NCI-60 one-dose screen, 48 h (100 = growth as untreated, 0 = no growth, -100 = all killed)
Conditions in all cases: 10 µM unless noted
[1] = system: NCI-H23 lung
[2] = system: NCI-H226 lung
[3] = system: NCI-H322M lung
[4] = system: HOP-62 NSCLC
[5] = system: NCI-H460 lung
[6] = system: NCI-H522 lung
[7] = system: A549/ATCC NSCLC
[8] = system: 786-0 renal
[9] = system: COLO 205 colon
[10] = system: DU-145 prostate
[11] = system: MALME-3M melanoma
[12] = system: MDA-MB-231 breast
[13] = system: RXF 393 renal
[14] = system: SF-268 CNS
[15] = system: SF-295 CNS
[16] = system: UACC-257 melanoma
[17] = system: M14 melanoma
[18] = system: HCT-15 colon
[19] = system: K-562 leukemia
[20] = system: SF-539 CNS

Measured: growth

Cc1c(C(N)=O)sc2c1c(=O)n(Cc1ccccc1)c1nnc(S(=O)(=O)CC(=O)Nc3ccc(Cl)cc3)n21
inactive: [1] 43.2% | [3] 34.8% | [6] 16.9% | [7] 28.5% | [9] 47.2% | [10] 43.9% | [11] 30% | [12] 20.5% | [13] 41.8% | [14] 73.6% | [15] 35.1% | [16] 47.4% | [17] 45.2% | [18] 73.1%
active: [2] -4.71% | [4] -26.9% | [5] -20.8% | [8] 3.47%

COc1ccc(/C=N\Nc2ccc([N+](=O)[O-])cn2)cc1OC
inactive: [1] 88.4% | [2] 34.7% | [3] 10.8% | [4] 25.4% | [6] 47.9% | [7] 30.3% | [8] 10.2% | [9] 67.5% | [10] 73.7% | [19] 93.7% | [13] 51.6% | [14] 73.3% | [15] 35.4% | [20] 32.1% | [16] 67.6% | [17] 110% | [18] 95.8%
active: [5] 1.43% | [12] -0.447%

O=C(Nc1nc(-c2ccc(Cl)cc2)cs1)c1cc(O)c(O)c(O)c1
active: [6] -34.9% | [19] 7.99% | [20] 5.36%
inactive: [1] 42.2% | [2] 74.9% | [3] 60.8% | [4] 38.6% | [5] 10.2% | [7] 25.2% | [8] 11.5% | [9] 77.6% | [10] 35.8% | [12] 36% | [14] 26.7% | [15] 31.2% | [16] 42.7% | [17] 23.2% | [18] 18.8%

COC(=O)CCC1=C(CC(=O)OC)C(C)=N/C1=C\c1[nH]c(-c2ccc[nH]2)cc1OC
inactive: [1] 49.4% | [2] 54.5% | [3] 53.3% | [4] 46.1% | [5] 19.1% | [7] 18% | [8] 50.2% | [9] 30.5% | [10] 36.9% | [13] 52.8% | [14] 44.8% | [15] 39.3% | [20] 38.8% | [16] 32.5% | [17] 17.2%
active: [6] -7% | [19] -3.71% | [12] -12.2% | [18] 8.89%

Oc1ccccc1C=Nc1ccccc1N=Cc1ccccc1O.[Cu+2]
inactive: [1] 33.1% | [2] 71.1% | [3] 51.1% | [4] 66% | [5] 84.1% | [6] 14.9% | [7] 66% | [8] 90.9% | [9] 83.7% | [10] 68.5% | [19] 36.7% | [12] 63.5% | [13] 104% | [14] 75.2% | [15] 68.6% | [20] 76% | [16] 45.4% | [17] 65.2% | [18] 56.5%

N#Cc1cccc(/C=C(/C(=O)c2ccccc2)c2ccccc2)c1
active: [19] 1.89%
inactive: [1] 81.2% | [2] 71.7% | [3] 77.8% | [4] 94.5% | [5] 77.5% | [6] 57.8% | [7] 62.8% | [8] 76.2% | [9] 96.8% | [10] 37% | [12] 54.5% | [14] 51.1% | [15] 63.5% | [20] 91.9% | [16] 43.1% | [17] 58.8% | [18] 18.9%

CC1=CSC2=NCCN12
inactive: [1] 104% | [2] 112% | [3] 118% | [4] 108% | [5] 109% | [6] 100% | [7] 105% | [8] 104% | [9] 107% | [10] 108% | [19] 101% | [12] 122% | [13] 121% | [14] 102% | [15] 132% | [20] 95.8% | [16] 116% | [17] 108% | [18] 109%

COc1ccc(-c2c(N)noc2-c2cc(OC)c3c(c2)OCCO3)cc1
inactive: [3] 53% | [4] 23% | [7] 21.3% | [8] 13.1% | [11] 81.2% | [12] 27.5% | [13] 39.2% | [14] 26.8% | [15] 12.8% | [16] 72.6% | [18] 15.7%
active: [1] 1.48% | [2] -17.1% | [5] 7.94% | [6] 0.361% | [9] -75.8% | [10] -17.2% | [20] 4.21%
